TDP1 cell CPT – growth inhibition of DT40 Tdp1-/-;hTDP1 cells with camptothecin (screen for TDP1 inhibitors) | chicken DT40 Tdp1-/-;hTDP1 cells + 20 nM CPT, ATP luminescence, 48 h | Potency, µM (doses to about 46.2 µM), without a hit: at the top dose activity change, negative = growth inhibition, usual class: inhibitors | hit rate 12% among 420,000 | AID 686979; further: potency means the concentration at half of the fitted maximal effect; on the % scale 0 is the no-effect control and ±100 the full control effect; nearly all actives have a fitted effect of over 55% in size
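Chicken DT40 Tdp1-/- cells complemented with human TDP1, 400 cells/well, exposed to compounds plus 20 nM camptothecin for at least 48 h at 37 C; viability read as ATP content by CellTiter-Glo luminescence.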
MCF10A rereplic – DNA re-replication induction in MCF 10a cells | MCF 10A DNA re-replication, Hoechst nuclear intensity, 48 h | Potency, µM (highest dose often 46.1 µM), for the others: at the highest dose activity, positive = re-replication, actives largely listed as activators | hit rate 2.9% among 350,000; further: potency means the concentration at half of the fitted maximal effect; % of control where 0% means no effect; nearly all actives have a fitted effect of over 50% in size
DT40 TDP1 no CPT – qHTS for Inhibitors of human tyrosyl-DNA phosphodiesterase 1 (TDP1): qHTS in cells in absence of CPT | DT40 Tdp1-/- hTDP1 cells, no CPT, ATP luminescence, 48 h | Potency, µM (doses to about 46.2 µM), inactives show top-dose activity change, negative = growth inhibition, hits mostly inhibitors | hit rate 15% among 420,000 | AID 686978, 2013; further: potency means the concentration at half of the fitted maximal effect; on the % scale 0 is the no-effect control and ±100 the full control effect; nearly all actives have a fitted effect of over 55% in size
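Readout: luminescence from CellTiter-Glo after 30 min in the dark at RT. Cells: DT40 Tdp1-/- with stable hTDP1, 400/well. Exposure: compounds alone, ≥48 hr, 37 °C.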
IL1B secr inh – inhibitors of inflammasome signaling (IL-1 beta secretion) | hit rate 4.7% among 360,000 | AID 743279 | activity change, % at 57.5 µM | THP-1 LPS/ATP IL-1B secretion, AlphaLISA, 16 h; stronger effect = lower value; in the data active means activity change below about -50%; inconclusive means mostly about -30% to -49%; further: on the % scale 0 is the no-effect control and ±100 the full control effect
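THP-1 cells pretreated 1 hr with compounds (up to 57.5 uM final), then stimulated with LPS (250 ng/mL final) plus ATP (1.25 mM final); secreted IL-1B measured by AlphaLISA after 16 hr, decreased signal indicating inhibition.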
BCR signal inh – inhibitors of chronic active B-cell receptor signaling. Potency, µM (highest dose often 46.1 µM), without a hit: top-dose activity change, negative = inhibition, most hits filed as inhibitors. hit rate 0.05% among 340,000. ABC-DLBCL IkBa-CBG/CBR reporter, luminescence ratio, 4 h; active means well fitted inhibition curve with a large enough effect in the signal ratio, with a control signal flat, not every such curve was filed as active; inconclusive means small, poorly fitted or top-dose-only effect, or effect the other way, or a change in a side signal; the % refers to the signal ratio;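 further: potency means the concentration at half of the fitted maximal effect; plate controls were basal doxycycline-induced cells for no effect and cells given 10 µM MG132 for full effect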
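Compounds up to 46 uM were incubated four hours with TMD8 cells whose green CBG68 luciferase is fused to IkappaBalpha; red CBR luminescence normalised the signal, and concentration-effect curves were fitted to fusion, red and ratio data.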
SW480 rereplic – DNA re-replication induction in SW480 cells. SW480 DNA re-replication, Hoechst DNA content imaging, 48 h. Potency, µM (titrated, usually from 46.1 µM), without a hit: top-dose re-replication activation, most hits filed as activators. hit rate 1.8% among 340,000. AID 624297; further: potency means the concentration at half of the fitted maximal effect; % of control where 0% means no effect; nearly all actives have a fitted effect of over 55% in size
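Cells (250 per well) received 23 nL compound or DMSO by pin tool and were kept 48 hr at 37 C, 5% CO2. Nuclei were then stained with Hoechst for 40 min and scanned for DNA content.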
Starred values were filed as active, the others as inactive; u = inconclusive; x = not tested or not shown; [ ] = another dose, or the depositor's remark. In the library only some 19% were active in any assay of this set; here they are far more common. Unless noted, the call rests on the fitted dose curve; in most records, active means well fitted curve in the direction sought with a large enough effect; inconclusive means small, poorly fitted or top-dose-only effect, or another doubt; inactive means no such curve, though single readings can be large; an effect the other way counts as inactive or inconclusive.

SMILES | TDP1 cell CPT | MCF10A rereplic | DT40 TDP1 no CPT | IL1B secr inh | BCR signal inh | SW480 rereplic
COC(=O)Nc1ccc(S(=O)(=O)N2c3ccccc3CCC2C)cc1 (stereo unspecified) | 4.61µM* | -0.9% | 2.59µM* | 6.1 | u | 9.4%
CCCN1CCc2c(sc(NC(=O)c3ccc(S(=O)(=O)N(C)c4ccccc4)cc3)c2C(N)=O)C1 | 20.6µM* | 6.51µM* | u | -15.8 | 1.2% | u
COc1ccc(CC(=O)Nc2nn(C)c3nc4c(C)cccc4cc23)cc1 | -25.8% | 3.26µM* | u | x | 2.1% | u
Cc1cccc(N2CCN(C(=O)C3CCCN(S(=O)(=O)c4c(C)noc4C)C3)CC2)c1C (stereo unspecified) | 23.1µM* | 2.6% | 23.1µM* | -17.6 | x | 6.8%
CCCCN(CC)CCNC(=O)c1cn(-c2ccc(Cl)cc2)c(=O)c2ccccc12 | -29.1% | u | u | 0.0 | 10.4% | -30.9%
CCCc1cc2c(=O)c(-c3cscn3)c(C(=O)OCC)oc2cc1O | -3.9% | -1.2% | 2.6% | 19.4 | -2.0% | -17.0%
O=C(C[n+]1ccccc1)Nc1ccccc1 | 3.3% | -1.9% | -0.7% | -26.5 | x | -7.1%
CCc1nn(-c2ccccc2)c2nc(-c3ccc(O)cc3)c3cc(OC)c(OC)cc3c12 | 0.8% | x | -21.3% | x | x | x
COc1ncc(-c2ccc(N3C(c4ccsc4)=Cc4ccccc4C3CC(C)=O)cc2)cn1 (stereo unspecified) | u | x | u | -6.1 | x | x
O=C(CN1CCN(S(=O)(=O)c2ccc(F)c(Cl)c2)CC1)N1CCc2ccccc2C1 | u | 13.3% | 16.4µM* | -5.0 | x | -1.3%
O=C(CN1CCN(Cc2ccccc2Cl)CC1)N/N=C/c1cccs1 | 16.4% | 14.4% | -13.3% | -0.1 | -11.7% | -7.8%
C[C@H](CO)N1C[C@H](C)[C@@H](CN(C)C(=O)Nc2ccc(C(F)(F)F)cc2)Oc2c(NS(=O)(=O)c3ccc(F)cc3)cccc2C1=O | u | -1.7% | -23.4% | 6.6 | 1.8% | 6.0%
COc1cccc(C(=O)N2CCC[C@@H]2C(=O)N2CCC[C@@H]2C(=O)NCc2ccccc2Cl)c1 | -2.1% | x | -12.1% | 14.6 | x | x
Cc1ccc(OCCCN2CCC(C(O)(c3ccccc3)c3ccccc3)CC2)cc1 | u | x | u | -51.7* | x | x
COc1ccc(Nc2nc(-c3ccc(OC)cc3)c(CCC(=O)O)s2)cc1 | 7.5% | -3.1% | -26.8% | -8.5 | -0.6% | 2.9%
CCOc1ccccc1NC(=O)c1cc2c(=O)[nH]c3ccccc3c2s1 | -27.0% | x | 6.9% | x | x | x
O=C(NCC(=O)N(c1cccnc1)C(C(=O)NC1CCCC1)c1ccccc1F)c1ccco1 (stereo unspecified) | -13.4% | -5.9% | -26.7% | 8.0 | 3.5% | 2.4%
CC(c1ccco1)N(C(=O)c1cccc(Br)c1)c1ccccn1 (stereo unspecified) | -0.5% | 8.3% | u | -19.0 | 15.5% | -8.4%
C[C@@]12C(=O)N(CC3CCCO3)CC(=O)N1[C@@H]1c3ccccc3OC[C@@H]1[C@@H]2c1ccccc1 (stereo partly specified) | -1.0% | -1.3% | -22.6% | -20.5 | x | 3.1%
COc1ccc(/C=C/C(=O)c2ccc(NC(=O)c3cccs3)cc2)cc1OC | 18.4µM* | 9.2µM* | 23.1µM* | -65.8* | u | u
CN(C)CCCNC(=O)c1cc(C(=O)c2cccc(Cl)c2Cl)c[nH]1 | 7.9% | 10.1% | u | -58.1* | -0.5% | u
CCCn1nc(NC(=O)c2cccs2)c2cc3cccc(C)c3nc21 | -4.5% | 20.6µM* | -14.1% | -4.2 | u | u
CCCCOc1ccc(C(=O)NNC(=O)c2cnccn2)cc1OC | 8.2µM* | 15.9% | 20.6µM* | -73.3* | -0.3% | u
COc1ccc2oc(=O)cc(-c3cc4cccc(OC)c4o3)c2c1 | -9.1% | -3.2% | 4.8% | 26.2 | -1.2% | 1.4%
CCOC(=O)c1c(-c2ccc(C)cc2)csc1NC(=O)c1cc(-c2ccc(OC)cc2)on1 | -10.2% | x | -17.0% | x | x | x
SMILES | TDP1 cell CPT | MCF10A rereplic | DT40 TDP1 no CPT | IL1B secr inh | BCR signal inh | SW480 rereplic
O=C(C1CC1)N1N=C(c2ccc(Cl)cc2)CC1(O)C(F)(F)F (stereo unspecified) | -18.7% | u | -6.0% | -0.6 | -3.9% | -17.0%
CCOC(=O)[C@]12CCCC=C1N(Cc1ccc(Cl)cc1Cl)C(=O)[C@H](CC(=O)N1CCCC1)C2 | u | x | u | 0.2 | x | x
CCOC(=O)c1c(C)sc2c1N(C(=O)CCl)c1cc(Cl)ccc1S2 | 4.11µM* | u | 4.11µM* | -101.1* | u | u
Cn1c(=O)c(-c2cc(F)cc(F)c2)nc2cnc(Oc3cccc(Cl)c3)nc21 | 6.2% | x | -8.1% | x | x | x
C[C@H]1CN([C@@H](C)CO)C(=O)CCCn2cc(nn2)CO[C@@H]1CN(C)C(=O)Nc1cccc(F)c1 | 2.5% | x | 4.7% | 12.4 | x | x
O=C(Nc1ccc(Cl)cc1)c1cc(S(=O)(=O)N2CCCc3ccccc32)ccc1F | 16.4µM* | x | 14.6µM* | x | u | x
O=[N+]([O-])c1cc(CN2CCN(c3cccc(C(F)(F)F)c3)CC2)c2cccnc2c1O | 0.92µM* | 8.0% | 1.46µM* | 108.0 | -0.2% | u
CNS(=O)(=O)c1cccc(C(=O)OCC(=O)c2cc(C)n(-c3ccc4c(c3)OCO4)c2C)c1 | -11.3% | 0.7% | -28.7% | 9.6 | u | -2.1%
O=C(COC(=O)c1ccccn1)Nc1ccc(S(=O)(=O)N2CCOCC2)cc1 | -4.1% | 1.1% | -6.9% | -2.8 | -2.7% | 0.0%
CCOC(=O)c1c(NC(=O)COC(=O)/C=C/c2ccccc2)sc(C(=O)NC)c1C | 1.4% | -1.9% | -9.3% | -5.1 | u | -10.6%
CC(O)[C@@]1(O)CC[C@H]2[C@@H]3CC[C@H]4C[C@@H](O)CC[C@]4(C)C3=CC[C@@]21C (stereo partly specified) | u | 1.0% | -6.1% | -27.8 | -16.3% | -4.2%
Cc1c(NS(=O)(=O)c2cccc(C(=O)OCC(=O)c3ccc(Cl)cc3)c2)c(=O)n(-c2ccccc2)n1C | -20.0% | 10.1% | -12.3% | 14.7 | x | 3.1%
COc1ccc(CC(=O)NNC(=O)COc2ccc(Br)cc2C)cc1OC | -19.1% | 0.2% | -28.7% | -14.0 | -0.6% | -7.3%
COc1ccc(C)cc1Nc1n[n+](-c2ccccc2)c(-c2c(Cl)cccc2Cl)s1 | 20.6µM* | u | 13µM* | -0.3 | u | u
COc1ccc([C@H]2N[C@]3(CCCN(Cc4ccccc4)C3=O)[C@H]3C(=O)N(Cc4ccccc4)C(=O)[C@@H]23)cc1 | -6.5% | x | u | -10.2 | x | x
COc1ccc(C)cc1Nc1c2c(nc3ccccc13)CCC2 | 3.26µM* | 1.64µM* | 2.59µM* | -82.5* | u | 2.91µM*
Cc1c(OC(C)C(=O)NCc2ccncc2)ccc2c3c(c(=O)oc12)CCCC3 (stereo unspecified) | 20.6µM* | 14.9% | u | u | 6.6% | -1.4%
O=C(CSc1nc2ccccc2c(=O)n1-c1ccccc1Cl)NC1CCS(=O)(=O)C1 (stereo unspecified) | -23.9% | -3.3% | -5.2% | 3.5 | u | -22.9%
COc1ccc(F)cc1S(=O)(=O)NCC(c1ccco1)S(=O)(=O)c1cccs1 (stereo unspecified) | u | x | u | x | 0.3% | x
CCCN(C(=O)c1cccs1)c1nnc(-c2ccncc2)s1 | -24.1% | -4.7% | u | -50.4* | u | -0.2%
Cc1cccc(NC(=O)c2cc3c(=O)n4cccc(C)c4nc3s2)c1C | 1.84µM* | x | 2.31µM* | x | x | x

High-throughput results deposited in PubChem by National Center for Advancing Translational Sciences (NCATS).
